Measurements published in PubChem BioAssay AID1159607 (Small Molecule Screening Facility, UW Madison, 2016).
In all, about 70,000 compounds went through this assay and about 400 (0.57%) were called active. No stated cut-off is given here; in the data, active means FP signal below about 40; inactive means the rest. Shown is part of a subset that was picked to be rich in actives.

Tested on: RMI core complex (RMI1/RMI2) binding to FANCM MM2 peptide, human
Experiment: disruptors of RMI1/RMI2 association with MM2 peptide – biochemical, fluorescence polarization, human, primary screen (AID 1159607)
Details: RMI core complex with F-MM2 peptide, at 33 µM, stronger effect = lower value

FP signal (polarization), inactive:
COc1ccccc1CCNC(=O)Cc1csc(Nc2ccc(F)cc2)n1 65
CCOC(=O)c1oc2ccccc2c1NC(=O)c1cccc(N2C(=O)CCC2=O)c1 74
Nc1cc(-c2ccccc2)no1 63
COCC(=O)Nc1ccc2c(c1)C(=O)N(C)c1cc(C)ccc1O2 69
O=C(CSc1nc2ccc(Br)cc2c2nc3ccccc3n12)NCC1CCCO1 (stereo unspecified) 57
COc1ccc(-c2noc(Cn3cnc4c(nnn4Cc4cccc(F)c4)c3=O)n2)cc1 76
c1ccc(-c2nc(SCc3nc4ccccc4[nH]3)oc2-c2ccccc2)cc1 64
Cc1cccc(NC(=O)Cn2c(C)cc(C)c(-c3nc(-c4ccc(F)cc4)no3)c2=O)c1C 137
Cn1nc(-c2ccc3ccccc3c2)c(=O)n(C)c1=S 50
O=C(NCCN1CCN(c2ccc(F)cc2)CC1)C(=O)NC1CC1 62
CCn1cc(NC(=O)N2CCc3ccccc32)c2ccccc21 53
N/C(CS(=O)(=O)c1ccc(Cl)cc1)=N/O 56
COc1cn(CC(=O)Nc2cccc(F)c2)c(CN2CCN(c3ccccc3)CC2)cc1=O 54
COc1ccc(Cl)cc1C(=O)Nc1nnc(-c2cccc([N+](=O)[O-])c2)s1 74
N#CC(c1ccccc1)N1CCSCC1 (stereo unspecified) 56
O=C(Cn1c2c(c(=O)n(C3CCCCC3)c1=O)CCC2)Nc1ccc2c(c1)OCCO2 58
COc1cccc(-n2c(=S)sc3c(=O)[nH]c(SCC(=O)Nc4ccc(C)c(F)c4)nc32)c1 48
CCOc1ccccc1C(=O)NCC(=O)N1CCOC(c2ccccc2)C1 (stereo unspecified) 73
Nc1c(C(=O)c2cccc(Br)c2)sc2nc3c(c(-c4cccs4)c12)CCCC3 -15
Cc1ccc2nc(NC(=O)CSc3nnc4ccc(-c5ccccn5)nn34)sc2c1 69
CCN1C(=O)Cc2cc(NC(=O)c3ccc(F)c(F)c3)ccc21 68
O=C(NCC1CCN(Cc2cccs2)CC1)c1ccco1 72
COc1ccc2nc(-c3ccc(F)c(NC(=O)c4ccccc4C(F)(F)F)c3)cn2n1 87
O=S(=O)(NCC(c1ccsc1)N1CCOCC1)c1ccc(F)cc1F (stereo unspecified) 65
COCCN1CCCc2ccc(NS(=O)(=O)c3ccc(C)c(Cl)c3)cc21 78
CCCc1cc(=O)[nH]c2nnc(SCC(=O)Nc3nc4ccc(C)cc4s3)n12 47
COc1cccn(Cc2n[nH]c(=S)n2C)c1=O 59
O=C(Nc1ccc(OC(F)(F)F)cc1)c1cnc2sccn2c1=O 64
O=C(NCCn1ncc2c(=O)n(Cc3cccc([N+](=O)[O-])c3)cnc21)C1CC(=O)N(c2ccc(F)cc2)C1 (stereo unspecified) 71
CSc1nc2ccc(NC(=O)c3ccc(Oc4ccc(C(=O)Nc5ccc6nc(SC)sc6c5)cc4)cc3)cc2s1 63
COc1ccc2oc(-c3csc(NC(=O)C4COc5ccccc5O4)n3)cc2c1 (stereo unspecified) 66
O=C(NCCC1=CCCCC1)C(=O)NCC(c1ccco1)N1CCOCC1 (stereo unspecified) 57
O=S(=O)(c1cccnc1)N1CCN(c2ccc(-c3cccs3)nn2)CC1 69
C=CCn1c(SCC(=O)c2ccc3c(c2)OCO3)nc2scc(-c3ccco3)c2c1=O 120
COc1cc(-c2nnc(NC(=O)c3ccc([N+](=O)[O-])cc3)o2)cc(OC)c1OC 54
CCOC(=O)c1sc(NC(=O)c2ccc(-c3ccccc3)cc2)nc1-c1ccccc1 57
Cc1cccn2c(=O)c(/C=C3\SC(=S)N(C)C3=O)c(NCc3ccc4c(c3)OCO4)nc12 42
COc1ccc(CC(=O)Nc2ccc(SCC(=O)N3CCCC3)nn2)cc1OC 61
O=C(NCCc1ccccc1)NCC(c1ccsc1)N1CCOCC1 (stereo unspecified) 64
CCc1ccccc1NC(=O)c1csc(Nc2ccc(S(C)(=O)=O)cc2)n1 77
CC(C)CCN1C(=O)C(C)(C)COc2ccc(NC(=O)Cc3ccc(F)cc3)cc21 77
COc1cccc2cc(C(=O)Nc3ccc4nc(N5CCN(C)CC5)sc4c3)oc12 64
CC1(C)Cc2cccc(OCc3ccc(C(=O)NCCN4CCOCC4)cc3)c2O1 54
Nc1cc(=O)[nH]c(SCC(=O)Nc2ccc(S(N)(=O)=O)cc2)n1 61
CCOC(=O)c1ccc2nc(NC(=O)/C=C/c3ccccc3Cl)sc2c1 62
CCCOc1ccc(Cn2c3ccccc3c3nc4ccccc4nc32)cc1 60
COC(=O)c1c(NC(=O)CCS(=O)(=O)c2ccc(Cl)cc2)sc2c1CCC(C)C2 (stereo unspecified) 96
O=C1CCc2cc(S(=O)(=O)NCc3ccco3)cc3c2N1CCC3 54
COCCN1C(=O)C2N=NN(c3ccccc3)C2C1=O (stereo unspecified) 66
CC(C)Oc1ccc(C(=O)NCC(c2ccsc2)N2CCCCCC2)cc1 (stereo unspecified) 75
Cc1ccc(C(=O)CSc2nnc3ccc4ccccc4n23)cc1C 75
CS(=O)(=O)c1ccc(Nc2nc(C(=O)NC3CC3)cs2)cc1 62
CC(=O)c1cccc(NC(=O)CSc2cc(C)c3ccccc3n2)c1 77
CCCCOc1ccccc1-c1cc2c(SCC(=O)Nc3ccc(NC(C)=O)cc3)nccn2n1 70
COc1ccccc1CCNC(=O)C(=O)NC1CCCCCC1 51
CCC(CC)C(=O)Nc1nnc(SCc2cc(=O)c(OC(=O)c3ccc(S(=O)(=O)N(CC)CC)cc3)co2)s1 53
Cc1c(/C=N\Nc2ccc([N+](=O)[O-])cc2)sc2ccccc12 64
Cc1cc(C)c2nc(N(CCn3cccn3)C(=O)c3cc4ccccc4o3)sc2c1 66
C=CCn1c(SCCC(=O)Nc2scc(-c3ccc(Cl)cc3)c2C(=O)OCC)nc2sc3c(c2c1=O)CCC(C)C3 (stereo unspecified) 84
CN(C)c1ccc(CCCNC(=O)COc2ccc(Cl)cc2)cc1 69
COc1ccc(S(=O)(=O)CC(=O)Nc2cc(C)nn2-c2nc3ccccc3s2)cc1 78
CC1CCc2c(sc(NC(=O)c3cccc([N+](=O)[O-])c3)c2C#N)C1 (stereo unspecified) 48
CCSc1nnc(NC(=O)c2cc(=O)c(OC)co2)s1 64
Oc1ccc(Br)cc1C=Nc1ccccn1 41
Cc1ccc2c(c1)N(C(=O)Cn1nc3ccc(S(=O)(=O)C(C)(C)C)nn3c1=O)CCO2 64
O=C(Nc1ccccc1-c1nc2ccccc2s1)c1ccc(Cl)s1 60
CN(C)C(C#N)c1cccc(Cl)c1Cl (stereo unspecified) 69
CC1CCCCC1NC(=O)C(=O)c1cn(CC(=O)N2CCCCC2)c2ccccc12 (stereo unspecified) 56
NC(=O)c1c(NC(=O)CCSc2ccc(Cl)cc2)sc2c1CCCCC2 102
C=CCN(CC=C)S(=O)(=O)c1ccc(C(=O)Nc2nc(-c3ccc4ccccc4c3)cs2)cc1 86
COc1ccc(CCNC(=O)c2cccc(NS(=O)(=O)c3cccc(F)c3)c2)cc1OC 72
CCOc1ccc(-c2noc(-c3cc(-c4cc(C)ccc4C)n[nH]3)n2)cc1OC 95
O=C(CSc1nnc(NC(=O)c2c(F)cccc2Cl)s1)Nc1ccc(Br)cc1 61
Cc1cc(-c2nnc(NC(=O)Cc3ccc(F)cc3)o2)n(C)n1 70
O=C(Cn1cnc(-c2ccc(F)cc2)cc1=O)N1CCN(c2cccc(Cl)c2)CC1 70
COc1ccc(-c2csc3c(=O)n(Cc4ccccc4Cl)cnc23)cc1 63
SCCc1nc2ccccc2[nH]1 63
O=C(Cn1nc(-c2ccc(F)cc2)c2sc(N3CCCC3)nc2c1=O)Nc1ccc(F)cc1F 92
O=C(CSc1nnc(NC(=O)c2ccc(Br)o2)s1)Nc1cc(C(F)(F)F)ccc1Cl 64
CCCC(=O)Oc1c(Cl)cc(N(C(=O)CCC)S(=O)(=O)c2ccc(C)cc2)cc1Cl 50
CCOC(=O)c1c(NC(=O)c2ccc(C(=O)OC)cc2)sc2c1CCC2 75
Cc1nc2c(=S)[nH]nc(-c3ccccc3)c2s1 68
O=c1c2scc(-c3ccccc3)c2ncn1Cc1ccccc1 64
Cc1ccc(NC(=O)C(=O)Nc2cc(F)ccc2F)cc1N1CCCC1=O 54
COC(=O)Nc1ccc2c(c1)C(=O)N(C)c1ccccc1O2 57

FP signal (polarization), active:
Cc1cccnc1N=Cc1cc(Cl)cc(Cl)c1O 29
COc1ccc(OC)c(-c2cc3ccc(O)c(CN4CCN(C)CC4)c3oc2=O)c1 37
COc1ccc2nc(-c3ccc(OC)c(NC(=O)c4ccccc4Cl)c3)cn2n1 13
COc1ccc(C(=O)Nc2nc(-c3ccccc3)c(C)s2)cc1 33
COc1ccc(-c2csc3c(=O)n(Cc4cc(=O)n5ccccc5n4)cnc23)cc1OC -23
O=C(Cc1csc(Nc2ccc(F)cc2)n1)NCc1ccccn1 9
